Measurements: PubChem BioAssay (NCATS)
Results filed as inconclusive are left out. A call without a number means that no potency is given here. The source made the active and inactive calls. Calls follow the shape of the dose curve; as a rule, active = well fitted inhibition curve with a large enough effect; inconclusive = small, poorly fitted or top-dose-only effect; inactive = flat fitted curve, though single readings scatter.

Tests used:
Test in all cases: qHTS profiling for inhibitors of Plasmodium falciparum proliferation (AID 504749); also: nearly all actives have a fitted effect of over 60% in size
Conditions in all cases: P. falciparum in erythrocytes, SYBR Green DNA, 72 h; series mostly up to 28.7 µM
[1] = test system: C2A
Summary of the method: (§1)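 Infected RBCs, 0.3% parasitemia/2.5% Hct final; cpd 72 h, 37 C, 5% CO2; lysis buffer with saponin/triton/SYBR Green I, o/n RT dark; FI 485/535; norm. to artemisinin (0.29 uM) and DMSO.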

[2] = test system: CP185
Summary of the method: as §1

[3] = test system: CP191
Summary of the method: as §1

[4] = test system: CP192
Summary of the method: as §1

[5] = test system: CP194
Summary of the method: as §1

[6] = test system: CP201
Summary of the method: as §1

[7] = test system: CP203
Summary of the method: as §1

[8] = test system: CP211
Summary of the method: as §1

[9] = test system: CP215
Summary of the method: as §1

[10] = test system: CP217
Summary of the method: as §1
Potency is read from the fitted curve at half-maximal effect.

SMILES	Potency [1]	Potency [2]	Potency [3]	Potency [4]	Potency [5]	Potency [6]	Potency [7]	Potency [8]	Potency [9]	Potency [10]
CCCCC1=NC2(CCCC2)C(=O)N1Cc1ccc(-c2ccccc2-c2nn[nH]n2)cc1	inactive	inactive	inactive	inactive	inactive	inactive	inactive	inactive	inactive	inactive
CCn1cc(C(=O)O)c(=O)c2cnc(N3CCCC3)nc21	inactive	inactive	inactive	inactive	inactive	inactive	inactive	inactive	inactive	inactive
Cc1cccn2c(=O)c(-c3nnn[nH]3)cnc12	inactive	inactive	inactive	inactive	inactive	inactive	inactive	inactive	inactive	inactive
O=C(COc1ccc(Cl)cc1)N1CCN(Cc2ccc3c(c2)OCO3)CC1	inactive	inactive	inactive	inactive	inactive	inactive	inactive	inactive	inactive	inactive
Oc1c(I)cc(I)c2cccnc12	inactive	–	–	–	–	–	–	–	–	–
COC1=CC(=O)C[C@@H](C)[C@]12Oc1c(Cl)c(OC)cc(OC)c1C2=O	inactive	inactive	inactive	inactive	inactive	inactive	inactive	inactive	inactive	inactive
CCCCOc1ccc(OCCCN2CCOCC2)cc1	inactive	inactive	inactive	inactive	inactive	inactive	inactive	inactive	inactive	inactive
O=C(O)c1cc2cc(Cc3cccnc3)ccc2o1	inactive	inactive	inactive	inactive	inactive	inactive	inactive	inactive	inactive	inactive
CN(C)/N=N/c1nc[nH]c1C(N)=O	inactive	inactive	inactive	inactive	inactive	inactive	inactive	inactive	inactive	inactive
CCN(CC)C(=O)/C(C#N)=C/c1cc(O)c(O)c([N+](=O)[O-])c1	inactive	inactive	inactive	inactive	inactive	inactive	inactive	inactive	inactive	–
CCOC(=O)n1ccn(C)c1=S	inactive	inactive	inactive	inactive	inactive	inactive	inactive	inactive	inactive	inactive
COc1cc(C(=S)N2CCOCC2)cc(OC)c1OC	inactive	inactive	inactive	inactive	inactive	inactive	inactive	inactive	inactive	inactive
Clc1ccc2c(c1)CCc1cccnc1C2=C1CCNCC1	inactive	inactive	–	–	–	–	–	–	–	–
CC(=O)Oc1ccc(C(c2ccc(OC(C)=O)cc2)c2ccccn2)cc1	inactive	inactive	inactive	inactive	inactive	inactive	inactive	inactive	inactive	inactive
C[C@]12CCC(=O)C=C1CC[C@H]1[C@@H]3CC[C@](O)(C(=O)CO)[C@@]3(C)C[C@H](O)[C@@]12F	inactive	inactive	inactive	inactive	inactive	inactive	inactive	inactive	inactive	inactive
CCCCCCc1ccc(O)cc1O	inactive	inactive	inactive	inactive	inactive	inactive	inactive	inactive	inactive	inactive
C=CCc1ccc(O)c(OC)c1	inactive	inactive	inactive	inactive	inactive	inactive	inactive	inactive	inactive	inactive
O=C(O)CNC(=O)c1ccccc1	inactive	inactive	inactive	inactive	inactive	inactive	inactive	inactive	inactive	inactive
O=C(Nc1ccc(Cl)c(Cl)c1)C1CC1	inactive	inactive	inactive	inactive	inactive	inactive	inactive	inactive	inactive	inactive
Cc1cc(=O)n(-c2ccccc2)n1C	inactive	inactive	inactive	inactive	inactive	inactive	inactive	inactive	inactive	inactive
CC(O)(P(=O)(O)O)P(=O)(O)O	inactive	inactive	inactive	inactive	inactive	inactive	inactive	inactive	inactive	inactive
O=C1c2ccccc2C(=O)C1c1ccccc1	inactive	inactive	inactive	inactive	inactive	inactive	inactive	inactive	inactive	inactive
Nc1ccc(/C=C/c2ccc(N)cc2S(=O)(=O)O)c(S(=O)(=O)O)c1	inactive	inactive	inactive	inactive	inactive	inactive	inactive	inactive	inactive	inactive

SMILES	Potency [1]	Potency [2]	Potency [3]	Potency [4]	Potency [5]	Potency [6]	Potency [7]	Potency [8]	Potency [9]	Potency [10]
NCCC(O)(P(=O)(O)O)P(=O)(O)O	inactive	inactive	inactive	inactive	inactive	inactive	inactive	inactive	inactive	inactive
C1CCc2nnnn2CC1	inactive	inactive	inactive	inactive	inactive	inactive	inactive	inactive	inactive	inactive
NCCc1ccn[nH]1	inactive	inactive	inactive	inactive	inactive	inactive	inactive	inactive	inactive	inactive
CC(C)(C)CC(C)(C)c1ccc(OCCOCC[N+](C)(C)Cc2ccccc2)cc1	3.16 µM (active)	3.55 µM (active)	1.58 µM (active)	4.26 µM (active)	3.79 µM (active)	4.78 µM (active)	4.78 µM (active)	4.26 µM (active)	5.36 µM (active)	4.47 µM (active)
O=C(CCN1CCC(c2ccccc2)C1)c1ccc2c(c1)OCCO2 (centres undefined)	inactive	inactive	inactive	inactive	inactive	inactive	inactive	inactive	inactive	inactive
Cc1cc(O)c(C(C)C)cc1Cl	inactive	inactive	inactive	inactive	inactive	inactive	inactive	inactive	inactive	inactive
COc1cccc2c1C(=O)c1c(O)c3c(c(O)c1C2=O)C[C@@](O)(C(C)=O)C[C@@H]3O[C@H]1C[C@H](N)[C@H](O)[C@H](C)O1	3.16 µM (active)	4.47 µM (active)	3.16 µM (active)	6.01 µM (active)	7.57 µM (active)	9.53 µM (active)	8.49 µM (active)	3.79 µM (active)	7.57 µM (active)	1 µM (active)
Cc1c(C)n(CCN(C)C)c2ccc(C(=O)OCCN(C)C)cc12	inactive	inactive	inactive	inactive	inactive	inactive	inactive	inactive	inactive	inactive
C[C@H]1[C@H](NC(=O)/C(=N/OC(C)(C)C(=O)O)c2csc(N)n2)C(=O)N1S(=O)(=O)O (stereo in doubt)	inactive	inactive	inactive	inactive	inactive	inactive	inactive	inactive	inactive	inactive
CCCn1c(=O)[nH]c(=O)c2[nH]cnc21	inactive	inactive	inactive	inactive	inactive	inactive	inactive	inactive	inactive	inactive
C[C@]12CC[C@@H]3c4ccc(O)cc4CC[C@H]3[C@@H]1CC[C@@H]2O	inactive	inactive	inactive	inactive	inactive	inactive	inactive	inactive	inactive	inactive
C[C@H](O)C(=O)Nc1c(I)c(C(=O)NC(CO)CO)c(I)c(C(=O)NC(CO)CO)c1I	inactive	inactive	inactive	inactive	inactive	inactive	inactive	inactive	inactive	inactive
CCCCCCCCCCCCCCCCCC(=O)OCC(O)CO (centres undefined)	inactive	inactive	inactive	inactive	inactive	inactive	inactive	inactive	inactive	inactive
Oc1c(Cl)cc(Cl)cc1Sc1cc(Cl)cc(Cl)c1O	inactive	inactive	inactive	inactive	inactive	inactive	inactive	inactive	inactive	inactive
CCOc1ccc(NC(=O)CC(C)O)cc1 (centres undefined)	inactive	inactive	inactive	inactive	inactive	inactive	inactive	inactive	inactive	inactive
c1ccc(OCc2ccc(CCCN3CCOCC3)cc2)cc1	inactive	inactive	inactive	inactive	inactive	inactive	inactive	inactive	inactive	inactive
NCCCC[C@H](N[C@@H](CCc1ccccc1)C(=O)O)C(=O)N1CCC[C@H]1C(=O)O	inactive	inactive	inactive	inactive	inactive	inactive	inactive	inactive	inactive	inactive
COc1cc(NS(C)(=O)=O)ccc1Nc1c2ccccc2nc2ccccc12	1.78 µM (active)	4.47 µM (active)	0.794 µM (active)	5.36 µM (active)	4.78 µM (active)	5.36 µM (active)	–	4.78 µM (active)	3.38 µM (active)	3.16 µM (active)
N[C@H](Cc1c[nH]c2ccccc12)C(=O)O	inactive	inactive	inactive	inactive	inactive	inactive	inactive	inactive	inactive	inactive
COc1c2occc2c(OC)c2c(=O)cc(C)oc12	inactive	inactive	inactive	inactive	inactive	inactive	inactive	inactive	inactive	inactive
Cc1c(N(C)CS(=O)(=O)O)c(=O)n(-c2ccccc2)n1C	inactive	inactive	inactive	inactive	inactive	inactive	inactive	inactive	–	inactive
COc1cc2c(cc1OC)C(C(C(=O)N(CCc1ccc(OC)c(OC)c1OC)CCc1ccc(OC)c(OC)c1OC)c1ccccc1)=NCC2 (centres undefined)	inactive	10 µM (active)	10 µM (active)	13.5 µM (active)	13.5 µM (active)	15.1 µM (active)	–	12 µM (active)	6.75 µM (active)	4.47 µM (active)
